Results: PubChem BioAssay AID686978 (National Center for Advancing Translational Sciences (NCATS), 2013)
Among all 420,000 compounds or so, about 64,000 (15%) were called active. Roughly 27% stayed inconclusive and do not appear here. A selection follows. Unmarked numbers belong to inactive results. Calls come from the whole dose curve; as a rule, active = well fitted inhibition curve with a large enough effect; inconclusive = small, poorly fitted or top-dose-only effect; inactive = flat fitted curve, though single readings scatter.

Test: qHTS for Inhibitors of human tyrosyl-DNA phosphodiesterase 1 (TDP1): qHTS in cells in absence of CPT; note: nearly all actives have a fitted effect of over 55% in size
Conditions: DT40 Tdp1-/- hTDP1 cells, no CPT, ATP luminescence, 48 h; activity change, negative = growth inhibition: at 46.2 µM (top of the series)
In short: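 Compound effects on proliferation are scored in DT40 Tdp1-/-;hTDP1 cells in the absence of CPT. ATP levels (CellTiter-Glo luminescence) are recorded after a ≥48 hr, 37 °C incubation.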
% is set by controls: 0 for no effect and ±100 for the full control effect; potency is the fitted concentration of half-maximal effect.

SMILES	activity change, negative = growth inhibition	Potency
CSc1nc2ccc(S(=O)(=O)N3CCc4ccccc43)cc2s1		23.1 µM (active)
Cc1cccc(N2C(=O)SC(N(CC(=O)O)c3cccc(C)c3)C2=O)c1 (stereo unspecified)	-11.3%	
O=C1NC(c2ccccc2)=NC1(Nc1ccccn1)C(F)(F)F (stereo unspecified)	-0.592%	
COC(=O)c1ccccc1SC1CC(=O)N(c2cccc(C)c2)C1=O (stereo unspecified)		8.2 µM (active)
O=C(Cc1ccc(F)cc1)N1CCN=C1SCc1cccc([N+](=O)[O-])c1	4.03%	
CC(C)Sc1nnc([C@H](Cc2ccccc2)NC(=O)OC(C)(C)C)o1	-15.6%	
COC(=O)C(CC(=O)Nc1cc(C)ccc1C)Nc1ccccc1OC (stereo unspecified)	-2%	
CCCOc1ccc(/C(O)=C2/C(=O)C(=O)N(CCN(C)C)C2c2ccc(OC)c(OC)c2)cc1 (stereo unspecified)	-12.4%	
CCN1C[C@@H]2[C@@H]3C(=O)N(Cc4ccccc4)C(=O)[C@@H]3[C@](C)(C1=O)N2C(=O)c1ccc(C(C)(C)C)cc1	-28%	
Cc1ccc2oc(C(=O)Nc3ccc(S(=O)(=O)N4CCCCCC4)cc3)cc(=O)c2c1	-20%	
CN(C)c1ccc(/C=N/NC(=O)C(O)c2ccc(Br)cc2)cc1 (stereo unspecified)	-22.4%	
Cc1ccsc1C1C(C#N)=C(N)OC2=C1C(=O)CC(C)C2 (stereo unspecified)	11.3%	
CC(NC(=O)c1cc(Sc2ccc(F)cc2F)nc2ccccc12)c1ccccc1 (stereo unspecified)		23.1 µM (active)
Cc1ccc(NC(=O)Nc2cccc(C(F)(F)F)c2)nc1	3.8%	
CC1=CC2=NC(=O)CC(C)(C(=O)N(CC(=O)NC(C)(C)C)Cc3ccccc3)N2C=C1 (stereo unspecified)	-4.59%	
O=C(Cc1ccc(S(=O)(=O)N2CCOCC2)s1)Nc1ccc(Br)c(C(F)(F)F)c1		25.9 µM (active)
CCOc1ccc(/C=N/Nc2nncc(-c3ccccc3)n2)cc1OC		14.6 µM (active)
C=CCNCCCCOc1ccccc1	-3.33%	
NC(=O)N/N=C\c1cccs1	3.85%	
COc1ccc(C)cc1S(=O)(=O)N1CCN(S(=O)(=O)c2cc(C(=O)O)ccc2C)CC1	4.86%	
O=C(NCC12CC3CC(C1)CC(CNC(=O)N1CCCC1)(C3)C2)N1CCCC1	-19.6%	
CCCC(NS(=O)(=O)c1ccc(OC)cc1)C(=O)O (stereo unspecified)	-6.51%	
O=C(CC1C(=O)NCCN1CC(c1ccccc1)c1ccccc1)NCC1CCOCC1 (stereo unspecified)	-6.96%	
COc1cc2c(=O)n(C)c3ccccc3c2cc1OC		11.6 µM (active)
CCCCOC(=O)Nc1nccs1	-5.44%	
Cc1nnc(NCCO)c2ccccc12	-3.13%	

SMILES	activity change, negative = growth inhibition	Potency
O=C(O)CSC(NC(=O)c1cccnc1)(C(F)(F)F)C(F)(F)F	-1.73%	
CSc1nc(C)nc(C2CC2)c1C#N	-0.461%	
CCC(=O)N1CCC(C)(C(=O)Nc2cc(OC)c(OC)c(OC)c2)C1 (stereo unspecified)	11.7%	
C[C@@H](NC(=O)c1nc[nH]c1C(=O)N1CCN(C(=O)OC(C)(C)C)CC1)c1ccccc1	-23.7%	
FC(F)(F)c1cc(-c2ccco2)nc(N2CCOCC2)n1	-20.7%	
CCCNC(=O)C1(C)CCN(Cc2ccc(Cl)c(Cl)c2)C1 (stereo unspecified)		20.6 µM (active)
COCCN(CCOC)S(=O)(=O)c1ccc(/C(O)=C(\C#N)c2nc3ccccc3[nH]2)cc1	-28%	
Cc1cc(C(=O)Nc2nnc(C3CC3)s2)c(C)s1	14.9%	
O=C(NCc1cccs1)c1ccc(Br)o1	11.6%	
O=C(CCN1Cc2ccccc2OC(c2ccccc2)C1)N[C@@H]1CS(=O)(=O)C[C@H]1O (stereo partly specified)	-13.3%	
O=C(CCCOc1ccc(Cl)cc1Cl)NNC(=O)C1CCC1	-1.44%	
C=CCNC(=O)c1cc2nc(C3CC3)cc(C(F)F)n2n1	16.9%	
COc1cc(Cl)c(C)cc1NC(=O)COC(=O)c1cc(SC)ccc1Cl	1.67%	
CN(Cc1cccc2ncccc12)C(=O)CC1C(=O)NCCN1Cc1ccc(F)cc1 (stereo unspecified)	-8.69%	
COc1ccccc1N1CCN(C(=O)c2cc(=O)c3cc(C)ccc3o2)CC1		23.1 µM (active)
Cn1c(Cc2csc(N)n2)nnc1SC/C=C/c1ccccc1	-1.41%	
CCN(CC)CCNS(=O)(=O)c1ccc(/C=C/C(=O)O)cc1	-7.55%	
CC(=O)Oc1ccc(C(=O)Nc2nccs2)cc1	-11.2%	
CC(C)N1C(=O)N(c2ccccc2)C(C)(O)CC1(C)C (stereo unspecified)	-9.56%	
CCC(Oc1ccccc1C)C(=O)Nc1ccc(S(=O)(=O)Nc2cc(C)on2)cc1 (stereo unspecified)	-6.61%	
COC(=O)Nc1ncc(CN2CCCCC2)s1	-9.35%	
COC(=O)Cc1ccc(N(Cc2ccccc2F)S(=O)(=O)c2ccc(Br)cc2)cc1		20.6 µM (active)
Cc1nc2cnc(N3CCN(C)CC3)nc2n(CCC#N)c1=O	0.2%	
COc1ccc(-c2nc3c(c(SCC(=O)Nc4ccc(C(=O)O)cc4)n2)Cc2ccccc2O3)cc1	-7.92%	
CCc1ccc2c(c1)cc(CN(C(=S)Nc1ccccc1Cl)C1CC1)c1nnnn12	-20.9%	
